Assay results published in PubChem BioAssay (NCI).
Compounds without any hit were thinned out: in the full panel of roughly 83,000, 20% have a hit.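 The test compound was applied at a single concentration to cells in 96-well plates for 48 hours, and percent growth was recorded.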 A number with no mark means an inactive call. The source made the active and inactive calls. How the source made its calls: active means growth percent below 10; inactive means the rest.

System: HL-60(TB) leukemia
Experiment: NCI-60 one-dose screen, 48 h (100 = growth as untreated, 0 = no growth, -100 = all killed)
Details: 10 µM unless noted

| Structure (SMILES) | growth |
| --- | --- |
| N=C1C(c2nc3ccccc3s2)=C(O)CN1c1cc(Cl)cc(Cl)c1 | 35.5% |
| Oc1ccc(N=Cc2ccc(OCc3ccccc3)cc2)cc1 | 104% |
| COC(=O)Cc1cc(COC(C)=O)ccc1C | 84.8% |
| O=c1cc(-c2ccc(Cl)cc2)[nH]c2ccccc12 | 44.3% |
| Cc1n(Cc2ccc3ccccc3c2)cc[n+]1Cc1ccc2ccccc2c1 | -38.1% (active) |
| COc1cccc(/C=C/C(=O)/C=C(/C=C/c2cccc(OC)c2OC)OB(F)F)c1OC | 26.1% |
| CCC(=O)Oc1ccc(/C(=C(\C)c2ccccc2)c2ccc(OCCN(CC)CC)cc2)cc1 | 45.1% |
| C[C@]12CC[C@H](O)CC1=CC[C@@H]1[C@@H]2CC[C@]2(C)C(c3cccnc3)=CC[C@@H]12 | -25% (active) |
| O=C1OC(=O)C2C1C1(Cl)C(Cl)=C(Cl)C2(Cl)C2C(=O)OC(=O)C21 (stereo not given) | 98% |
| C#CCn1cnc2cnc(Nc3cccc(NC(=O)C=C)c3)nc21 | 8.32% [6.25 µM] (active) |
| O=[N+]([O-])c1cccc(SSc2cccc([N+](=O)[O-])c2)c1 | 93.6% |
| CCCCCCCCCCCC[n+]1ccc2ccccc2c1 | -53.4% (active) |
| COc1ccc(-c2cc3c(OC)c(OC)c(OC)cc3oc2=O)cc1 | 36.5% |
| COc1ccc(/C=C(\C#N)n2nnc3ccccc32)cc1 | -13% (active) |
| CSc1ccc(N2C(=N)C(=S)N(c3ccc(C)cc3)C2=O)cc1 | 101% |
| C=C(C)[C@@H]1CC[C@]2(CN)CC[C@]3(C)[C@H](CC[C@@H]4[C@@](C)(CCCN)[C@H](C(=C)C)CC[C@]43C)[C@@H]12 | 53.3% |
| CCN(CC)Cc1cc(C=C2C(=O)NC(=S)NC2=O)cc(OC)c1O | 106% |
| CC(C)C[C@H](C(=O)N[C@@H](C)C(N)=O)N1CC=CCN(O)S1(=O)=O | 110% [5 µM] |
| Clc1ccc(Nc2nnc(CNc3ccccc3)c3ccccc23)cc1 | -13.4% (active) |
| Cc1n[nH]c(C)c1-c1c(C)n[nH]c1C | -6.88% (active) |

| Structure (SMILES) | growth |
| --- | --- |
| CCN1C(=O)N(CC)C2C1NN=c1s/c(=C3\C(=O)N(CCC(C)C)c4ccccc43)c(=O)n12 (stereo not given) | -38.2% (active) |
| CC(=O)c1ccc2c(c1)CCc1ccccc1-2 | 126% |
| CC(=O)Nc1ccc(C(=O)/C=C/c2ccccc2)cc1 | 53.9% |
| CC[N+](C)(C)N | 103% |
| COc1cc(NCCCN(CC(C)C)C2CCCC2)c2ncccc2c1 | 22.5% |
| COc1cc2nc(SCc3cc(OC)c(OC)c(OC)c3)n(-c3ccccc3OC)c(=O)c2cc1OC | -16% (active) |
| CCN1CCN(CCNc2nccc(-c3c(-c4ccc(F)c(OC)c4)nc4sccn34)n2)S1(=O)=O | 89.1% |
| O=C(Cc1ccccc1)Nc1cccc(N=Cc2ccccc2O)c1 | 100% |
| Cc1ccc(S(=O)(=O)OC[C@@]2(C)CC[C@]3(C)CC[C@]4(C)C(=C3C2)C=C[C@@H]2[C@@]3(C)CCCNC(C)(C)[C@@H]3CC[C@]24C)cc1 | -58.4% (active) |
| C#CC(OC(=O)N(C)C)(c1ccccc1)c1ccc(F)cc1 (stereo not given) | 127% |
| S=C(S)Oc1cccc2cccnc12 | 80.7% |
| O=C1Nc2ccc(Cl)cc2/C1=N/c1nc(-c2ccc(Cl)cc2)cs1 | -32.4% (active) |
| C=C1C(=O)O[C@H]2[C@H]1CC/C(COC(=O)NCCc1c[nH]c3ccccc13)=C\CC[C@@]1(C)O[C@@H]21 | -46.2% (active) |
| Oc1ccc2c(=S)cc(-c3ccc(Br)cc3)oc2c1O | -22% (active) |
| CCN(CC)CCNc1ccc(C)c2sc3cc(C)ccc3c(=O)c12 | 64.1% |
| CCOC(=O)c1cnn(-c2nc(-c3ccc(F)cc3)c(C#N)c(N3CCOCC3)n2)c1N | 93.1% |
| Cc1cscc(C)c1=S | 111% |
| COc1ccc2nc(-c3ccc(Cl)cc3)cc(-c3nnc(SC/C(=N/O)c4ccccc4)o3)c2c1 | 82% |
| COC(=O)c1c(C)nc(C)c2c1C(=O)C(Br)=C(NCc1ccccc1)C2=O | -30.9% (active) |
| COc1ccc(/C=C/C(=O)NCCO)cc1 | 93.6% |
